Values joined by “and” are separate entries in the source; they are usually repeats but may differ in a detail not shown here. Equal values may be shown once. About 83,000 compounds went through this panel and 20% of them were active in at least one assay; those are over-represented in the sample as a whole.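 48-hour exposure, single concentration, 96-well plates; percent growth endpoint where 0 means no net growth. Active: below 10.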 A number with no mark means an inactive call. Active and inactive are the calls of the source.
Each compound was assayed on HS 578T breast (assay: NCI-60 one-dose screen, 48 h (100 = growth as untreated, 0 = no growth, -100 = all killed)). Settings: 10 µM unless noted.
Method: Growth inhibition of the HS 578T human tumor cell line is measured as a screen for anti-cancer activity. Cells are grown in 96 well plates and exposed to the test compound for 48 hours. Compounds are tested at a single concentration, which is 10^-5 M for most compounds. The reported endpoint is percent growth (GI% or GIPRCNT), where numbers from 0 - 100% represent growth inhibition, and numbers from -100% - 0 represent cell death. For example, a value of 40 represents 60% growth inhibition. A value of 0 means no net growth occurred over the course of the experiment. A value of -40 indicates 40% of cells at the beginning of the experiment died by the end of the experiment. A value of -100 means all cells are dead at the end of the experiment.
NCI-60 Human Tumor Cell Lines Screen was performed using the standard one-dose NCI protocol, which is described in more detail at https://dtp.cancer.gov/discovery_development/nci-60/default.htm.
Compounds with GIPRCNT values below 10 were considered active. Activity score was based on GIPRCNT using the following formula: […]
Score is 0 for GIPRCNT values of 100 or above, 50 for GIPRCNT values of 0, and 100 for GIPRCNT values of -100.

Compound | growth
COc1c2c(cc3c1C(CCc1ccccc1)N(C)CC3)OCO2 (stereo not given) | 11%
Cn1cc(-c2cc(N)n3nc(-c4c[nH]c5ccc(F)cc45)cc3n2)c2cc(Br)cnc21 | 86.4%
COC(=O)c1c(C(=O)OC)c2c3ccccc3c3ccccc3n2c1C(=O)C(F)(F)F | 99.2%
O=C(N/N=C/c1ccc(B(O)O)s1)c1[nH]c2ccc(Br)cc2c1-c1ccccc1 | -25.7% (active)
OC(c1ccccc1)(c1ccccc1)C1CCN(c2ccc3nnc(Cl)n3n2)CC1 | 71.1%
COc1ccc2nc(NC(=O)c3ccc(N(C)C)cc3)sc2c1 | 95.9%
O=C(Nc1ccc(Cl)c(C(F)(F)F)c1)N1CCN(c2cc(-c3cn(-c4ccccc4)nc3-c3cccc(O)c3)ccn2)CC1 | 7.22% (active)
O=C(COc1ccc(/C=C2/C(=O)Nc3ccc(Cl)cc32)cc1)Nc1ccc(Br)cc1 | -14.2% (active)
COc1ccc(C2=NN(C(=O)[C@H]3[C@@H](c4ccco4)c4sc(=O)[nH]c4S[C@@H]3C)C(c3ccc4ccccc4c3)C2)cc1 (stereo not given in full) | 29.6%
c1n[nH]cc1-c1nc2ccc3cn[nH]c3c2c2c1CCCC2 | 53%
N#Cc1c(-c2ccc(F)cc2)nc(SCc2ccc(F)cc2)nc1N1CCNCC1 | -0.165% (active)
CC1=C(C(=O)Nc2ccccc2)C(c2cccc3ccccc23)n2c(nc3ccccc32)N1 (stereo not given) | -13.9% (active)
COc1ccc(OC)c(Cn2cc(C#N)c(N)c2C(=O)c2ccc(Br)cc2)c1 | 45.2%
COc1ccc2[nH]c(=O)c(CSc3ccccc3Nc3nccc(-c4ccc(Cl)cc4)n3)cc2c1 | 37.1%
COc1ccc(N=Nc2c(N)nn3c(-c4cc5ccccc5oc4=O)ccnc23)cc1 | 29.1%
Cc1ccc(C2CC(c3ccc(S(=O)(=O)NCCNc4nc(N(C)C)nc(N5CCOCC5)n4)cc3)=Nc3c(N)nc(N)nc3N2)cc1 (stereo not given) | 47.8%
COc1cc(CNC(=O)C[C@H](C)CCC=C(C)C)ccc1OCc1cn(-c2ccccc2Cl)nn1 | 81%
O=[N+]([O-])c1cccc(-c2nnc3c(/C=C/c4ccc(F)cc4)nc4ccccc4n23)c1 | 47.9%
COC(=O)c1cc(C(=O)C(F)(F)F)n2c3ccccc3c3ccccc3c12 | 41.7%
CNc1nc2ccccc2n2c(-c3ccc(O)c(O)c3)cnc12 | 1.79% (active)

Compound | growth
O=c1[nH]c2ccccc2cc1CSc1ccccc1Nc1nccc(-c2ccc3c(c2)OCO3)n1 | 34.7%
Cc1ccc(Cl)cc1NC(=O)N/C(N)=N/c1nc2ccccc2s1 | 19%
Clc1ccccc1Nc1nnc(-c2c[nH]c3ccccc23)o1 | 18.2%
COc1ccc(NC2=C(I)C(=O)C(C)=C(C)C2=O)cc1 | 85.6%
CS(=O)(=O)Nc1cncc(-c2ccc3ncnc(NCc4ccccc4)c3c2)c1 | -5.05% (active)
Clc1ccc2c(NCCNC34CC5CC(CC(C5)C3)C4)ccnc2c1 | -45.4% (active)
COc1cc(CNC(=O)C[C@H](C)CCC=C(C)C)ccc1OCc1cn(-c2ccc(Cl)c(Cl)c2)nn1 | 57%
COc1cc(CNC(=O)[C@]23CCC(C)(C)CC2C2=CCC4[C@@]5(C)CCC(OC(C)=O)C(C)(C)C5CC[C@@]4(C)[C@]2(C)CC3)ccc1OCc1cn(-c2ccc(Cl)cc2Cl)nn1 (stereo not given in full) | 100%
Cc1ccc(C(=O)Nc2cc(-c3ccccc3)cc(C(F)(F)F)c2)cc1C#Cc1cnc2cccnn12 | 85.3%
CC(C)(C)C(=O)c1c2c(c3ccc4c5ccccc5ccc4n13)C(=O)c1ccccc1C2=O | 100%
COc1ccc2c(c1)N=c1c-2cc2c(O)[nH]c(=S)n2c1=O | 21.5%
COc1ccc2[nH]c(O)c(N=Nc3nc(-c4ccc(Cl)cc4)cs3)c2c1 | 9.33% (active)
CN1CCN(CCS(=O)(=O)Nc2cc(-c3ccc4ncnc(Nc5ccc(F)c(Cl)c5)c4c3)cnc2Cl)CC1 | -23.3% (active)
Cc1nn(-c2ccccc2)c2ncn(CC(=O)N/N=C/c3ccccc3O)c(=O)c12 | 54.9%
CC1=C(C(=O)OC(C)C)C(c2ccc(O)cc2)NC(=O)N1 (stereo not given) | 99.8%
CC(=O)Nc1cccc(-n2c(COc3ccc(Br)cc3)nc3ccccc32)c1 | 78.2% and 106%
Cn1cc(-c2cc(N)n3nc(-c4c[nH]c5ccccc45)cc3n2)c2cc(Br)ccc21 | -29.9% (active)
COc1ccc2ccccc2c1/C=C1\SC(=Nc2ccc(O)cc2)NC1=O | 24.1%
CCC(=O)c1c2c(c3ccc4c5ccccc5ccc4n13)C(=O)c1ccccc1C2=O | 96.7%
O=C(Nc1ccc(-c2ccc3c(c2)NC(=O)/C3=C\c2ccc[nH]2)cc1)Nc1ccc(Cl)c(C(F)(F)F)c1 | 39%
